In PubChem BioAssay one finds composite z-score and z-score data, which are given here for 9 molecules.

Assay [1] in a line: small molecules captured by biotinylated probe aFSTL3 – biochemical, small-molecule microarray, fluorescence 635/667, stem cell growth factor project, primary screen (AID 1064).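 Further: measures binding of the biotinylated anti-FSTL3 antibody to printed compounds.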 Particulars: higher = more signal.
A short description of assay [2]: binders from COS7 lysate, DM2A8 probe, primary screen, torsin A project, cell lysate, small-molecule microarray, fluorescence 635/667 (AID 1065). Particulars: higher = more signal, COS7 lysate expressing mutant human TOR1A.
The nature of assay [3]: small molecules captured by biotinylated probe aFGF2 – biochemical, small-molecule microarray, fluorescence 635/667, stem cell growth factor project, primary screen (AID 1067).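 Further: measures binding of biotinylated aFGF2 protein to printed compounds on slides; z-score merges feature fluorescence and signal-to-noise across triplicate slides.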 Particulars: higher = more signal.
Assay [4] in a line: small molecules captured by biotinylated probe aFGF10 – biochemical, small-molecule microarray, fluorescence 635/667, stem cell growth factor project, primary screen (AID 1071).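 Further: score merges 667 nm spot intensity and signal to noise from triplicate slides.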 The settings on record: higher = more signal.
In assay [5] the target is Neurogenic locus notch homolog protein 2 (Homo sapiens) (UniProt Q04721). Description: small molecules binding Notch2 protein – biochemical, small-molecule microarray, 635 nm fluorescence, stem cell growth factors, primary screen (AID 1073). Particulars: higher = more signal.
Assay [6] concerns the target Pro-neuregulin-1, membrane-bound isoform (Homo sapiens) (UniProt Q02297). Description: small molecules binding neuregulin-1 protein – biochemical, small-molecule microarray, fluorescence 635/667, psychiatric disease protein project, primary screen (AID 1075).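 Further: score combines 667 nm spot fluorescence with signal to noise.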 The settings on record: NRG1 binding, 635 nm fluorescence, higher = more signal.
In assay [7] the test system is Neuregulin-1 EGF-like domain. Description: small molecules binding NRG1 EGF domain – biochemical, small-molecule microarray, 635 nm fluorescence, primary screen (AID 1081).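 Further: binding of the protein to compounds printed on small-molecule microarray slides.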 The settings on record: higher = more signal.
Assay [8] is described as follows: FRG1 expression reporter modulators in myotubes – cell-based, C2C12 myotubes, firefly/Renilla luciferase, luminescence, FRG1 inhibition for FSHD, primary screen (AID 1084). The settings on record: FRG1 promoter luciferase, higher = more signal, called active from +8 up or from −8 down.
Assay [9] in a line: small molecules captured by biotinylated probe aFST – biochemical, small-molecule microarray, fluorescence 635/667, stem cell growth factor project, primary screen (AID 1086).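 Further: score merges 667 nm fluorescence with signal-to-noise of each printed compound spot.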 The settings on record: higher = more signal.
Assay [10] is described as follows: binders of probe aHhip on microarray, primary screen, stem cell growth factor project, biochemical, small-molecule microarray, fluorescence 635/667 (AID 1087).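 Further: score merges spot fluorescence at 667nm with spot signal to noise ratio.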 The settings on record: higher = more signal.
In assay [11] the test system is PRMT1 (protein arginine N-methyltransferase 1). Description: small molecules binding arginine methyltransferase PRMT1 – biochemical, small-molecule microarray, 635 nm fluorescence, primary screen (AID 1088).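 Further: binding of Prmt1 protein to compounds spotted on small-molecule microarray slides.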 Particulars: higher = more signal.
Assay [12] can be described thus: growth effects on S. cerevisiae YJM789 – YJM789 clinical isolate, OD600, 24 h, basal, primary screen (AID 1089).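 Further: growth of clinical yeast isolate S. cerevisiae YJM 789 seeded 1000 cells per well; test concentration not given here.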 Particulars: higher = more signal, called active from +8 up or from −8 down.
A short description of assay [13]: S. pombe growth modifiers, basal conditions – strain 972, OD600, 24 h, no modulator, primary screen (AID 1090).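 Further: basal condition with compound alone and no growth modifier present; test concentration not given here.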 Particulars: S. pombe 972 growth, higher = more signal, called active from +8 up or from −8 down.
Assay [14] is described as follows: budding yeast growth modifiers under rapamycin – strain BY4716, OD600, 96 h, primary screen (AID 1091). Further: test concentration not given here. Particulars: S. cerevisiae BY4716 + rapamycin, higher = more signal, called active from +8 up or from −8 down.
Assay [15] has as its target Torsin-1A-interacting protein 2 (Homo sapiens) (UniProt Q8NFQ8). Description: small molecules binding lysate-expressed LULL1 – cell lysate, human LULL1 lysate, 635/667 nm fluorescence, primary screen (AID 1092).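 Further: probe is lysate of COS7 cells overexpressing human LULL1; score merges per-feature 667 nm fluorescence with signal-to-noise.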 Particulars: small-molecule microarray, hLULL1 lysate binding, 635 nm fluorescence; higher = more signal.
The nature of assay [16]: optical density change of DRC41 E. coli – strain DRC41, OD650, 24 h, E. coli filamentation project, primary screen (AID 1093).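 Further: MC1000 strain lacking acrAB efflux and sulA so SOS filamentation is blocked; test concentration not given here.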 Particulars: E. coli DRC41 growth, higher = more signal, called active from +8 up or from −8 down.
The nature of assay [17]: probe aLefty2 binding to arrayed compounds – biochemical, biotinylated probe, 635/667 nm fluorescence, primary screen (AID 1094).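 Further: score merges spot fluorescence near 667 nm with spot signal-to-noise ratio.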 Particulars: small-molecule microarray, higher = more signal.
Assay [18] has as its system Noggin (protein binding on small-molecule microarray). Description: small molecules binding Noggin protein – biochemical, 635/667 nm fluorescence, primary screen (AID 1095).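 Further: score merges 667 nm feature fluorescence with signal to noise over triplicate slides.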 Particulars: 635 nm fluorescence, higher = more signal.
The target of assay [19] is Neurogenic locus notch homolog protein 3 (Homo sapiens) (UniProt Q9UM47). In words: small molecules binding NOTCH3 protein – biochemical, 635/667 nm fluorescence, primary screen (AID 1096). The settings on record: small-molecule microarray, 635 nm fluorescence, higher = more signal.
The nature of assay [20]: probe aEGFR binding to arrayed compounds – biochemical, biotinylated probe, 635/667 nm fluorescence, primary screen (AID 1097).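 Further: probe is a biotinylated anti-EGFR antibody binding compounds printed on slides; score combines fluorescence near 667 nm and signal to noise of each spot.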 Particulars: small-molecule microarray, higher = more signal.

Calls of active or inactive are those of the source.

Chain of Pro-neuregulin-1, membrane-bound isoform (Homo sapiens) (Q02297 whole entry, looked up, the tested form may be a part, canonical isoform): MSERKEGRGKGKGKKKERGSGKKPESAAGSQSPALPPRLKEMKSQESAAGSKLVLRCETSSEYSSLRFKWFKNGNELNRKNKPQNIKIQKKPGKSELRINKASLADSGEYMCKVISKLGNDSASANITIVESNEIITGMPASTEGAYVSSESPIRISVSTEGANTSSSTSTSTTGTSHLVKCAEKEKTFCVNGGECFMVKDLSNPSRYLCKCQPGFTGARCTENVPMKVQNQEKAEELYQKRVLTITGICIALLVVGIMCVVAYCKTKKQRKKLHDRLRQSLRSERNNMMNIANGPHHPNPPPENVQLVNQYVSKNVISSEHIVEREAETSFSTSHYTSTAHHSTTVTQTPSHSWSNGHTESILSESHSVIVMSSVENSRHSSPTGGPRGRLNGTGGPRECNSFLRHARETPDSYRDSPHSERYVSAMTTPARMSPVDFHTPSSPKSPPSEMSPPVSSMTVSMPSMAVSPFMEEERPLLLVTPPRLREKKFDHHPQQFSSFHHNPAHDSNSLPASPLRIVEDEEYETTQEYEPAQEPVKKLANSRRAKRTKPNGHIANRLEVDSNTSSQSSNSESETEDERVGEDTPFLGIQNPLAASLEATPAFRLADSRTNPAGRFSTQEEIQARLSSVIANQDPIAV
Chain of Neurogenic locus notch homolog protein 3 (Homo sapiens) (Q9UM47 whole entry, looked up): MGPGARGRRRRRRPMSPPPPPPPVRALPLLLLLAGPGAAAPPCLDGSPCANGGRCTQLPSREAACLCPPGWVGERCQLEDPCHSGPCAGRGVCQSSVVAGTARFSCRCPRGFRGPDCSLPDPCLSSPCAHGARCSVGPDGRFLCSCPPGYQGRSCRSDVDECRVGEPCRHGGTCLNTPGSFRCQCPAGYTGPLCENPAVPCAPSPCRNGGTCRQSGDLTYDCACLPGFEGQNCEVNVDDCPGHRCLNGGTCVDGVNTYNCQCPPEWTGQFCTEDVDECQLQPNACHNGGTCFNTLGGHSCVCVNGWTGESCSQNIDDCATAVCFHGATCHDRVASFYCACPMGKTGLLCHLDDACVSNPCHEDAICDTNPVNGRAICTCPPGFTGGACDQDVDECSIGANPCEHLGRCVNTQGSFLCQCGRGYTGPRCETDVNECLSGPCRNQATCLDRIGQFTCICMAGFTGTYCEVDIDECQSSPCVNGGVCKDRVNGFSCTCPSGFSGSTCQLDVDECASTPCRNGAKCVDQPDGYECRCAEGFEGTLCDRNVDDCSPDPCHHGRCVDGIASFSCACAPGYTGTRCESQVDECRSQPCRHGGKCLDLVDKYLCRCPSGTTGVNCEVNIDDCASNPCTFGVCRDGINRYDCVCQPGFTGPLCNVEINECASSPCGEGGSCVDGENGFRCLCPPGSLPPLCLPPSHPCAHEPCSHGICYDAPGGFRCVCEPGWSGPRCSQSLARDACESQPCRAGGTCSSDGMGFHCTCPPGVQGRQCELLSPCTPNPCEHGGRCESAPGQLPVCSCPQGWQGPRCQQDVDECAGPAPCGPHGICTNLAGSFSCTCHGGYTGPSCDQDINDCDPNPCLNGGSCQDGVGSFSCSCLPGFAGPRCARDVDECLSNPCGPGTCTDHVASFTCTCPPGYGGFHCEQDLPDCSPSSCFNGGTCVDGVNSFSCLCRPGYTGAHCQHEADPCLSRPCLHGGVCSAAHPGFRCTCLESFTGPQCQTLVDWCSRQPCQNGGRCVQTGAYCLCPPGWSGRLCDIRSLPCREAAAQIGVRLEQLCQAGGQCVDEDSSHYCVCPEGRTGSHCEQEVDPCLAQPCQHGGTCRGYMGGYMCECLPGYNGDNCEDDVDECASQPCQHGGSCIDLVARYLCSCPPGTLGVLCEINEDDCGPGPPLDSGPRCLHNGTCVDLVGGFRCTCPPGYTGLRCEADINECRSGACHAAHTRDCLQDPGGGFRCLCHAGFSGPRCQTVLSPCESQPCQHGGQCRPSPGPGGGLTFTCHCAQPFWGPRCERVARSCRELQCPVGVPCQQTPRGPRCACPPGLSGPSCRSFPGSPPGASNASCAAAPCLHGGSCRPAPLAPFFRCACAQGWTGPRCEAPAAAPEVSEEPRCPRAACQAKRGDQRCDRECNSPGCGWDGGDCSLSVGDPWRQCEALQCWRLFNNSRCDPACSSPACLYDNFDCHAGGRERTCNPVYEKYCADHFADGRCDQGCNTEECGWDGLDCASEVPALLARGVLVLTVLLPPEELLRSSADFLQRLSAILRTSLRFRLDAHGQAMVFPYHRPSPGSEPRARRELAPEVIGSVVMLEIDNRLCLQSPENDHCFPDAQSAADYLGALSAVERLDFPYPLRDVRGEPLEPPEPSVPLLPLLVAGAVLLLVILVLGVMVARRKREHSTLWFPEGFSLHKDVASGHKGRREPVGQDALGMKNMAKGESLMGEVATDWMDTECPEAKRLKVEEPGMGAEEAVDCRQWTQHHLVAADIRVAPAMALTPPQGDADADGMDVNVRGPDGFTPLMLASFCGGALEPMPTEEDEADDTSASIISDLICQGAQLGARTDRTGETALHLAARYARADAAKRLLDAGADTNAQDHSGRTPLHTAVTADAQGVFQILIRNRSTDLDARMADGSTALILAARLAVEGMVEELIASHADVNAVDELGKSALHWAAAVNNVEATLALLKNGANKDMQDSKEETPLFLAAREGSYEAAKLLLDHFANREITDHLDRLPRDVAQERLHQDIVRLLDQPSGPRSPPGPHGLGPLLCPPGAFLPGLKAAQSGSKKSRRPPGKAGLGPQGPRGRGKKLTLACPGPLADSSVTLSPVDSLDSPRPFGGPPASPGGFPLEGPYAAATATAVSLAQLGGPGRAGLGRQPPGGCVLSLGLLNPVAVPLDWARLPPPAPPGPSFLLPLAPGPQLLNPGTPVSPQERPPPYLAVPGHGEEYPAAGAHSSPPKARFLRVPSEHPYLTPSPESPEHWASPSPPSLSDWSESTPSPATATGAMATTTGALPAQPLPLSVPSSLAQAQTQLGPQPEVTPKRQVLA
Chain of Torsin-1A-interacting protein 2 (Homo sapiens) (Q8NFQ8 whole entry, looked up): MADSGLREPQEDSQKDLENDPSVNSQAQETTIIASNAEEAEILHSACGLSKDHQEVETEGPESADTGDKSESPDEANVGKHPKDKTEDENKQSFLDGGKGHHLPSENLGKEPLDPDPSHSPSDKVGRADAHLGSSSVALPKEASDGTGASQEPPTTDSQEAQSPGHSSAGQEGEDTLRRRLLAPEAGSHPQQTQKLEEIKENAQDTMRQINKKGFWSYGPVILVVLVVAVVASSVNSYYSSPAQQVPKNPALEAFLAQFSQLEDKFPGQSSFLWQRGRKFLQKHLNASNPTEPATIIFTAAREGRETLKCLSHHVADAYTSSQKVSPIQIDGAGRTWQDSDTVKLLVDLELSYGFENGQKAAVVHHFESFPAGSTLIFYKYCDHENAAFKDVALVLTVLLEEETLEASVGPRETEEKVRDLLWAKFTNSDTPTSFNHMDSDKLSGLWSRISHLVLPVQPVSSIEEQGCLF

For the molecule `O=C1[C@H]2C=C(I)[C@H](C[C@@H]2OCCCCCCO)[C@@]12CO2`, the composite z-score in [1] was -0.123; in assay [2] it was 0.249; in assay [3], -0.169; in assay [4], 0.0956; in assay [5], 1.01; in [6] it was -0.715. The composite z-score in [7] was -0.175; in assay [9], -0.132; in assay [10] it was -0.183; in assay [11] it was -0.134; in assay [15] it was -0.505; in [17], -0.121. Besides, the composite z-score in assay [18] is 0.263; in [19], 1.13; in assay [20], -0.133. Further, the z-score in assay [8] is 0.622 (inactive); in assay [12] it was -1.5 (inactive); in assay [13], -2.19 (inactive); in assay [14], -0.384 (inactive); in assay [16] it was -1.05 (inactive).
Consider `CC(C)NC(=O)[C@@]1(c2ccc([N+](=O)[O-])cc2)CC(=O)N(CC23CC4CC(CC(C4)C2)C3)[C@@H]1c1ccc(CO)cc1`, for which the composite z-score in assay [1] stood at 1.43; in [2], 0.522; in assay [3] it was 0.516; in assay [4], 1.02; in assay [5], 1.42; in assay [6] it was 1.9. In addition, the composite z-score came to 1.18 in assay [7]; 1.86 in assay [9]; 1.11 in assay [10]; 1.54 in [11]; 3.03 in assay [15]; 0.707 in assay [17]. Moreover, the composite z-score in assay [18] was found to be 1.57; in assay [19], 1.02; in assay [20], 0.837. In addition, the z-score in assay [8] was -3.57 (inactive); in assay [12] it was -0.383 (inactive); in assay [13], -0.822 (inactive); in assay [14], 0.937 (inactive); in [16], 0.267 (inactive).
In the case of `C=CCOC(=O)[C@@H]1[C@H]2C(=O)O[C@H](c3ccccc3)[C@H](c3ccccc3)N2[C@H](c2ccc(OCCOC(=O)[C@H]3C[C@H]4C(=O)N5CCC[C@H]5C(=O)N4[C@H]3c3cccc(OCCO)c3)cc2)[C@@]12C(=O)Nc1ccc(I)cc12`, the composite z-score in assay [1] was -0.0333; in assay [2], 0.546; in assay [3], -0.0538; in assay [4], 0.441; in [5], 0.596; in [6], 0.499. Besides, the composite z-score in assay [7] was 1.2; in assay [9] it was 0.182; in assay [10] it was -0.0767; in assay [11], 1.53; in assay [15] it was 1.6; in [17] it was -0.0125. In addition, the composite z-score turned out to be 1.52 in assay [18], 1.11 in assay [19] and 0.0238 in [20]. Further, the z-score was 1.67 (inactive) in assay [8]; 1.3 (inactive) in assay [12]; 2.38 (inactive) in assay [13]; 4.79 (inactive) in assay [14]; -0.333 (inactive) in assay [16].
Regarding `CN(C)CCCCNC(=O)[C@H]1C[C@H]2C(=O)N3CCC[C@H]3C(=O)N2[C@H]1c1cccc(OCCO)c1`, the composite z-score was 0.429 in assay [1]; 0.76 in assay [2]; -0.0386 in assay [3]; 0.0348 in assay [4]; -0.182 in assay [5]; 1.94 in assay [6]. The composite z-score amounted to 1.28 in assay [7]; 0.081 in assay [9]; 0.565 in assay [10]; 1.1 in [11]; 3.09 in assay [15]; 0.0164 in [17]. In addition, the composite z-score in assay [18] was 0.866; in assay [19], 0.476; in [20] it was -0.0968. In addition, the z-score was 3.81 (inactive) in assay [8]; 0.752 (inactive) in assay [12]; 1.68 (inactive) in [13]; 0.751 (inactive) in [14]; -0.101 (inactive) in [16].
In the case of `OCCCC1=CC(c2ccc(CN3CCCC3)cc2)N(Cc2cccc(OC(F)(F)F)c2)CC1` (stereo not given), the composite z-score in assay [1] was 0.373; in assay [2], 0.134; in assay [3], -0.0853; in assay [4], 0.0263; in assay [5], -0.546; in assay [6], 0.0603. Also, the composite z-score in assay [7] was 0.0735; in assay [9], -0.176; in [10], -0.236; in [11] it was -0.688; in assay [15], 0.203; in [17], 0.0029. The results for the composite z-score in [18], in assay [19] and in assay [20] were 0.123, -0.752 and -0.181, respectively. The z-score was 0.372 (inactive) in assay [8]; -2.01 (inactive) in assay [12]; -14.9 (active) in assay [13]; -2.62 (inactive) in assay [14]; -0.987 (inactive) in [16].
As for `COc1ccc([Si](C)(C)[C@H]2[C@H](CC(=O)N3Cc4ccccc4C[C@H]3CO)O[C@@]3(C(=O)N(C)c4c(Br)cc(C)cc43)[C@@H]2C)cc1`, the composite z-score in assay [1] was -0.0669; in assay [2] it was 0.403; in assay [3] it was -0.119; in assay [4], 0.333; in [5] it was 0.363; in assay [6], 1.05. Also, the composite z-score in assay [7] is 1.11; in assay [9], 0.334; in assay [10], -0.132; in assay [11], 1.54; in [15], 0.986; in [17], -0.0631. Also, the composite z-score in [18] is 1.42; in [19] it was 1.09; in assay [20] it was -0.0828. Besides, the z-score was -4.4 (inactive) in assay [8]; 0.344 (inactive) in assay [12]; 0.788 (inactive) in assay [13]; 5.53 (inactive) in [14]; -0.498 (inactive) in assay [16].
`CCCCCC1=C2CNC(CC(C)C)(C(=O)OC)C=C2C(C)C1=O` (stereo not given): the composite z-score in assay [1] was 1.08; in [2], -0.176; in assay [3], 0.185; in assay [4], 0.0051; in assay [5], 0.122; in assay [6] it was 1.01. Also, the composite z-score stood at 0.568 in [7]; 0.404 in assay [9]; 3.31 in [10]; 1.51 in [11]; 2.87 in assay [15]; 0.0887 in assay [17]. Moreover, the composite z-score was -0.272 in [18], 0.225 in [19] and -0.126 in [20]. Further, the z-score is 0.51 (inactive) in [8]; 0.298 (inactive) in assay [12]; 0.421 (inactive) in assay [13]; 0.22 (inactive) in assay [14]; -0.415 (inactive) in assay [16].
As for `C=CC1c2cc(O)c(OC)cc2CCN1C` (stereo not given), the composite z-score in assay [1] was 0.0043; in assay [2] it was -0.231; in assay [3], -0.103; in assay [4], 0.275; in assay [5], -0.208; in assay [6], 0.0582. In addition, the composite z-score in assay [7] is 1.06; in assay [9], 0.0531; in assay [10], 0.0373; in assay [11], -0.648; in [15], 0.134; in assay [17] it was 0.0112. The values for the composite z-score in assay [18], in assay [19] and in [20] were -0.542, -0.821 and -0.135, respectively. Further, the z-score is -0.201 (inactive) in assay [8]; -0.763 (inactive) in [12]; -0.819 (inactive) in assay [13]; 0.0904 (inactive) in assay [14]; -0.223 (inactive) in assay [16].
As for `C=CCC(OC(C)=O)[C@@H]1[C@@H](N(Cc2cc3ccccc3o2)C(=O)Cc2ccc(OC)cc2)c2cc(OCCCO)ccc2N1C(=O)c1ccc2ccccc2n1` (stereo not given in full), the composite z-score is -0.0558 in [1]; -0.24 in assay [2]; 0.0372 in assay [3]; 0.176 in assay [4]; 0.0554 in assay [5]; -0.251 in assay [6]. For the same molecule, the composite z-score in assay [7] was -0.0159; in assay [9] it was 0.271; in [10] it was 0.12; in [11] it was 0.404; in [15] it was 0.295; in assay [17], 0.0478. The values for the composite z-score in assay [18], in assay [19] and in [20] were 0.356, 0.0707 and 0.0453, respectively. For the same molecule, the z-score was 0.544 (inactive) in assay [8]; -0.256 (inactive) in [12]; -0.844 (inactive) in [13]; 0.292 (inactive) in [14]; 1.03 (inactive) in assay [16].
